What all share (assay): DAPPL (digital affinity profiling via proximity ligation, sequencing); 10 mM Tris-HCl pH 7.5, 50 mM NaCl, 1 mM DTT, 4% glycerol, room temperature, 30 min; GST-TFs on glutathione beads, 16-mer random dsDNA library, 0.1% formaldehyde crosslink after washing; high values mean tight binding
Experiment [1] addresses T1, FLI1 (Homo sapiens, UniProt Q01543 1-452).
T1 sequence: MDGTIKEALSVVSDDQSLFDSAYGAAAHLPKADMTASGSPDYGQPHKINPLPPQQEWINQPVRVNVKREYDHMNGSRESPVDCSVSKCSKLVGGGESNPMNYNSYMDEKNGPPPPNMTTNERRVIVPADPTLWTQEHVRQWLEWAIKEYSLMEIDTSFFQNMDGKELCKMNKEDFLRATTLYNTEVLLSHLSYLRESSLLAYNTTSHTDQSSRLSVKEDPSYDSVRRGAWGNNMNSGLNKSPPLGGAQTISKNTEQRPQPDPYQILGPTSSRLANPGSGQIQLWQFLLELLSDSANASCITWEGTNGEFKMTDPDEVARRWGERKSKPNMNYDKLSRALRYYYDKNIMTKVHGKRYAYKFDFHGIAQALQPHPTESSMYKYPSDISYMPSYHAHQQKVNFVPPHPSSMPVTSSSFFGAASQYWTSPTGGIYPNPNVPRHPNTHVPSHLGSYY
The note with it: protein: recombinant; tags: N-terminal GST; dsDNA, one strand shown. In outline:
(§1)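 Binding signal is given per hexamer as its read frequency for a factor divided by its frequency in the tag-only sample. GST-fused human transcription factors were expressed in yeast, captured on glutathione beads, barcoded with DNA and pooled with that sample, then incubated with 200 nmole of a 16-mer random double-stranded DNA library in Tris/NaCl/DTT/glycerol buffer for 30 min at room temperature. The pools were then washed, crosslinked, proximity-ligated, amplified by PCR and sequenced on an Illumina NextSeq500.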

Experiment [2] addresses T2, ELK1 (Homo sapiens, UniProt P19419 1-428).
T2 sequence: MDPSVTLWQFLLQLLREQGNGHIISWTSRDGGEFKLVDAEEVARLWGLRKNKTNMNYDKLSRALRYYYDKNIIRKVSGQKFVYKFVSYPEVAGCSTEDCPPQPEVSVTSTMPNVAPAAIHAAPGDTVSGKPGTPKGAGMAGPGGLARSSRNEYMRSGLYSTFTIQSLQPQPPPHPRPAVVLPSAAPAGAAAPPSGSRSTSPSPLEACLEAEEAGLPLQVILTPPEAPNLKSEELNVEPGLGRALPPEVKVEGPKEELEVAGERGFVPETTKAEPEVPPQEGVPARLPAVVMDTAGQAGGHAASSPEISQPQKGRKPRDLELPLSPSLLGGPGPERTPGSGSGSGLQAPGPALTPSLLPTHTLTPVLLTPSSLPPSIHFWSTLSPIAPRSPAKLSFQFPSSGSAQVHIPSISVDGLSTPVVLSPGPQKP
The following applies: protein: recombinant; tags: N-terminal GST; dsDNA, one strand shown. In outline: as §1

For experiment [3], the target named is T3, GABPA (Homo sapiens, UniProt Q06546 1-454).
T3 sequence: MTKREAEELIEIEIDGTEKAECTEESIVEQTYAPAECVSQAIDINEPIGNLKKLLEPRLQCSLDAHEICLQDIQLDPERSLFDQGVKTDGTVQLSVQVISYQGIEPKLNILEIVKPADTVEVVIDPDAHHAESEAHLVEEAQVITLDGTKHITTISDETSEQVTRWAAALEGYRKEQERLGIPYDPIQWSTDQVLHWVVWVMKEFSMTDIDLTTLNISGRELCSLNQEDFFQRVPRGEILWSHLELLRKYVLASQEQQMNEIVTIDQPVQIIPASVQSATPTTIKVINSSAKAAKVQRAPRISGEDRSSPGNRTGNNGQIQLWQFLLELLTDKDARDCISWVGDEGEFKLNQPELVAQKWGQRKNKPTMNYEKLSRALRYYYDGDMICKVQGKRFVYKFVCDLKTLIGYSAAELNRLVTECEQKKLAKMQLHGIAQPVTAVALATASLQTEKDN
The note with it: protein: recombinant; tags: N-terminal GST; dsDNA, one strand shown. In outline: as §1

Experiment [4] deals with T4, ERG (Homo sapiens, UniProt P11308 1-479).
T4 sequence: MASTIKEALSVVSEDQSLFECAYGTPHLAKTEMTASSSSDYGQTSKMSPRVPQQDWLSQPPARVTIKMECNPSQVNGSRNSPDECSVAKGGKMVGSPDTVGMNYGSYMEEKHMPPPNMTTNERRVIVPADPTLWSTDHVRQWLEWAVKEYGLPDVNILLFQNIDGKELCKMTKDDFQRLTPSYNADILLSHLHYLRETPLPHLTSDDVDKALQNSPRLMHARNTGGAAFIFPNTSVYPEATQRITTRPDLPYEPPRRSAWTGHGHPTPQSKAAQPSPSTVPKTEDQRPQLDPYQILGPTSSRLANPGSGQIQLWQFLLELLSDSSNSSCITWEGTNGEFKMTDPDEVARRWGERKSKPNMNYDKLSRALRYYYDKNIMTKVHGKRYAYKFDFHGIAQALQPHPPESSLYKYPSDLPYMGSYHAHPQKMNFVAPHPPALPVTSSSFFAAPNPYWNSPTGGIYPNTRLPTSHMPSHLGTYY
The following applies: protein: recombinant; tags: N-terminal GST; dsDNA, one strand shown. In outline: as §1

Experiment [5] addresses ELF1 (Homo sapiens, UniProt P32519 1-619). The following applies: protein: recombinant; tags: N-terminal GST; dsDNA, one strand shown. In outline:
as §1

Experiment [6] deals with T5, EHF (Homo sapiens, UniProt Q9NZC4 1-300).
T5 sequence: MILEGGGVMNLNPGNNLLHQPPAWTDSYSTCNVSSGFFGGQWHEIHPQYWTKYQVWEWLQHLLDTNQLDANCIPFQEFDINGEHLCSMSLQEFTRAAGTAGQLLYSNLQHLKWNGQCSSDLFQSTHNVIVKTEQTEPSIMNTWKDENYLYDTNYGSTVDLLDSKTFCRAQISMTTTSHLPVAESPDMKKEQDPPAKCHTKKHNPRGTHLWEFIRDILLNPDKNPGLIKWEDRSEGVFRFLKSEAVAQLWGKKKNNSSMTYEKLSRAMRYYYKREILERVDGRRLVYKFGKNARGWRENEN
The note with it: protein: recombinant; tags: N-terminal GST; dsDNA, one strand shown. In outline:
as §1

Experiment [7] concerns the target SPI1 (Homo sapiens, UniProt P17947 1-270). The following applies: protein: recombinant; tags: N-terminal GST; dsDNA, one strand shown. An outline of the steps:
as §1

For experiment [8], the target named is SPIB (Homo sapiens, UniProt Q01892 1-262). The following applies: protein: recombinant; tags: N-terminal GST; dsDNA, one strand shown. An outline of the steps:
as §1

The target of experiment [9] is T6, ELK3 (Homo sapiens, UniProt P41970 1-407).
T6 sequence: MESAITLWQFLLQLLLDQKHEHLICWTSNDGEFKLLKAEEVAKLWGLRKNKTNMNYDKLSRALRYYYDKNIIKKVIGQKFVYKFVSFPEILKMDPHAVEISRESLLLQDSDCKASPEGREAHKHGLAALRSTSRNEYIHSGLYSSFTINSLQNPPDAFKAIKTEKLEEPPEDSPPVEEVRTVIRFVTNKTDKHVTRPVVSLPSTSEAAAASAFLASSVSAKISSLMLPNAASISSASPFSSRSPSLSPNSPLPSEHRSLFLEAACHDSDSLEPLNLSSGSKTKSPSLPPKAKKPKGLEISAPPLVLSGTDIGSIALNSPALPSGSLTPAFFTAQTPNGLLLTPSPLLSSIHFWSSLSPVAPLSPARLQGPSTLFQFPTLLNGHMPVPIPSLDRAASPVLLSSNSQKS
The note with it: protein: recombinant; tags: N-terminal GST; dsDNA, one strand shown. An outline of the steps: as §1

In experiment [10] the target is T7, FEV (Homo sapiens, UniProt Q99581 1-238).
T7 sequence: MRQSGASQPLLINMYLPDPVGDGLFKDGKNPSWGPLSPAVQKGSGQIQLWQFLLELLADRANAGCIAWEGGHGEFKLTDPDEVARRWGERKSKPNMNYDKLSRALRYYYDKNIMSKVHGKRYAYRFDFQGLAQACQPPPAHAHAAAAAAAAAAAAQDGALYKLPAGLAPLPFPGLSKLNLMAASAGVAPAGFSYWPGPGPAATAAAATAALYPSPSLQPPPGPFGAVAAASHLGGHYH
The note with it: protein: recombinant; tags: N-terminal GST; dsDNA, one strand shown. An outline of the steps:
as §1

In experiment [11] the target is ETV5 (Homo sapiens, UniProt P41161 1-510). The note with it: protein: recombinant; tags: N-terminal GST; dsDNA, one strand shown. In outline:
as §1

For experiment [12], the target named is HSF1 (Homo sapiens, UniProt Q00613 1-529). The following applies: protein: recombinant; tags: N-terminal GST; chain copies: 3; dsDNA, one strand shown. An outline of the steps: as §1
For experiment [13], the target named is ELF4 (Homo sapiens, UniProt Q99607 1-663). The note with it: protein: recombinant; tags: N-terminal GST; dsDNA, one strand shown. An outline of the steps:
as §1

Experiment [14] deals with T8, ELK4 (Homo sapiens, UniProt P28324-2 1-405).
T8 sequence: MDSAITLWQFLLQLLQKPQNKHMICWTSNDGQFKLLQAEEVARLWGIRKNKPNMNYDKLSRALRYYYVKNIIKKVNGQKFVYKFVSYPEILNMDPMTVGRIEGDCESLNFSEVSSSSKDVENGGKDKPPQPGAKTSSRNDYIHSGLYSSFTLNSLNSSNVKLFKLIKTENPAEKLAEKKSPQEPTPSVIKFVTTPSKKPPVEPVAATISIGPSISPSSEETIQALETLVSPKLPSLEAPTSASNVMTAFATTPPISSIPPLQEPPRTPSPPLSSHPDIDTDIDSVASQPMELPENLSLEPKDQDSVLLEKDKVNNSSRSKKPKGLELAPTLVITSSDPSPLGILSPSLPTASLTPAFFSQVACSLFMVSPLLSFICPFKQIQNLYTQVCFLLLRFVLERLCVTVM
The following applies: protein: recombinant; tags: N-terminal GST; dsDNA, one strand shown. In outline: as §1

Experiment [15] concerns the target T9, ETV2 (Homo sapiens, UniProt O00321 1-342).
T9 sequence: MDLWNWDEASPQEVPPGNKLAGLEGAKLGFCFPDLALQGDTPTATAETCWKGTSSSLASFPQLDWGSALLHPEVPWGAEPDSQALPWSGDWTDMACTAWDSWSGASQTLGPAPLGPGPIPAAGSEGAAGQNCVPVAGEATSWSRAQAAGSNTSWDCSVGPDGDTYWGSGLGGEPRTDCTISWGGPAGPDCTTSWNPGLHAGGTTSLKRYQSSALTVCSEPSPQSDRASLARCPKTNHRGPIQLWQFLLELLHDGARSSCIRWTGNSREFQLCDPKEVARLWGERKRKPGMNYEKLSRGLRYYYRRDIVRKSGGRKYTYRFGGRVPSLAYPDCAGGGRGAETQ
The note with it: protein: recombinant; tags: N-terminal GST; dsDNA, one strand shown. In outline: as §1

The target of experiment [16] is CRX (Homo sapiens, UniProt O43186 1-299). The note with it: protein: recombinant; tags: N-terminal GST; dsDNA, one strand shown. An outline of the steps:
as §1

The target of experiment [17] is ETV1 (Homo sapiens, UniProt P50549 1-477). The following applies: protein: recombinant; tags: N-terminal GST; dsDNA, one strand shown. An outline of the steps: as §1

The text below walks through data of paper PMC7862700, “An all-to-all approach to the identification of sequence-specific readers for epigenetic DNA modifications on cytosine”.

Chain of ETV1 (P50549 whole entry): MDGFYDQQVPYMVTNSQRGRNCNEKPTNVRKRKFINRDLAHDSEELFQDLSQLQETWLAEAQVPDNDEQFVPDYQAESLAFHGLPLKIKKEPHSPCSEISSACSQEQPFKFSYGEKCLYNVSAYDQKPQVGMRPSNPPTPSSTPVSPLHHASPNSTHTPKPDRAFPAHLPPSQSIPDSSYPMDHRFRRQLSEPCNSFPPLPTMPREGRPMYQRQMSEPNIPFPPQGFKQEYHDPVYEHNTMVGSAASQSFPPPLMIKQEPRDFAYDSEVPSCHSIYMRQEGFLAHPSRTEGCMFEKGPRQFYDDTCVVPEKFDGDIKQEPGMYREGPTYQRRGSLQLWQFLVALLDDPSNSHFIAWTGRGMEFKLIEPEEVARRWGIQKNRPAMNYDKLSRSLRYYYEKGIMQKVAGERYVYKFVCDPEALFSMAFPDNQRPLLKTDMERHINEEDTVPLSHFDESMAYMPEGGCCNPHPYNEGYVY
Chain of SPIB (Q01892 whole entry): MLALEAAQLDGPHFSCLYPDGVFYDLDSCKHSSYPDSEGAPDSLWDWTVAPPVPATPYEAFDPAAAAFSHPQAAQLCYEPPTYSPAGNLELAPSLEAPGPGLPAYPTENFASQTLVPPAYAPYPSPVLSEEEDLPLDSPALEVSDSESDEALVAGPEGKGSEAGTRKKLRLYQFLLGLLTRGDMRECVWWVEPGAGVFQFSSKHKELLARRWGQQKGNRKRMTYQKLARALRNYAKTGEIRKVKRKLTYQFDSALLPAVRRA
Chain of CRX (O43186 whole entry): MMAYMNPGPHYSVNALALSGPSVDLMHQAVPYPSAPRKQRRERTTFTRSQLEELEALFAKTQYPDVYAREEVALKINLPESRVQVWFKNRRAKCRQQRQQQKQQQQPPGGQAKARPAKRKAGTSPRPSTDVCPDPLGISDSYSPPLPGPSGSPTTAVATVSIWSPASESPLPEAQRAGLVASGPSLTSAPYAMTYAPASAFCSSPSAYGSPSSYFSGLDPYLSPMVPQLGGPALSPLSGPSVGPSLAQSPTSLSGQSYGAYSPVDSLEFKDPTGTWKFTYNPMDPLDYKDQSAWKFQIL
Chain of ETV5 (P41161 whole entry): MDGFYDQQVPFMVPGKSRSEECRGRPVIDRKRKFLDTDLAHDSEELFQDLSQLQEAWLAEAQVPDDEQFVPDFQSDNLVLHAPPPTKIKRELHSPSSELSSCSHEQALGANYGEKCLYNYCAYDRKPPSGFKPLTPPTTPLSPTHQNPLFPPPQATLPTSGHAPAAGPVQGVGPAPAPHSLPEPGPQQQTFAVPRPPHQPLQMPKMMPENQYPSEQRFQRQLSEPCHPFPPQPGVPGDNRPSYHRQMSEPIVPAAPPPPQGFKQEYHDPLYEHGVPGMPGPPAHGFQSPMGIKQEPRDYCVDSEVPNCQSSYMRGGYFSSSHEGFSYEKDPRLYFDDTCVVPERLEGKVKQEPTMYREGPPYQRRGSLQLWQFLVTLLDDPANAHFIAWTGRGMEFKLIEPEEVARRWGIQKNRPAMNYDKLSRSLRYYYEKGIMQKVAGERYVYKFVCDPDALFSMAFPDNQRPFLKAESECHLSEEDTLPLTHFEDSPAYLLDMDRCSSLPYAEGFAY
Chain of ELF1 (P32519 whole entry): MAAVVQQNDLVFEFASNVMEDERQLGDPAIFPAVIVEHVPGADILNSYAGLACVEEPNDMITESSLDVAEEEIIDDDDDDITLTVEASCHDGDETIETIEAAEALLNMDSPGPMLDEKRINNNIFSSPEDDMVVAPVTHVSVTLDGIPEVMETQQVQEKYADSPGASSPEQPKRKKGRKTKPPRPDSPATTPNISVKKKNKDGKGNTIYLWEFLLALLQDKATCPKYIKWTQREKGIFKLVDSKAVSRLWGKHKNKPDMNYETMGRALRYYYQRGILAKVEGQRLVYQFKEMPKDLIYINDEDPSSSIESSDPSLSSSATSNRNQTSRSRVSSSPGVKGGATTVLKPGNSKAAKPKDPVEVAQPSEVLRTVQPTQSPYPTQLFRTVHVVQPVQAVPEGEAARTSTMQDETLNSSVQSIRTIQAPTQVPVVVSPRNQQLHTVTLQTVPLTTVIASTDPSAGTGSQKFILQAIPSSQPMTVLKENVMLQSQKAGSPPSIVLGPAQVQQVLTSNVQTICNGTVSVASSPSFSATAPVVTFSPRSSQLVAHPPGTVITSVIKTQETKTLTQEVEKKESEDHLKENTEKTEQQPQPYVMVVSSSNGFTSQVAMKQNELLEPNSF
Chain of HSF1 (Q00613 whole entry): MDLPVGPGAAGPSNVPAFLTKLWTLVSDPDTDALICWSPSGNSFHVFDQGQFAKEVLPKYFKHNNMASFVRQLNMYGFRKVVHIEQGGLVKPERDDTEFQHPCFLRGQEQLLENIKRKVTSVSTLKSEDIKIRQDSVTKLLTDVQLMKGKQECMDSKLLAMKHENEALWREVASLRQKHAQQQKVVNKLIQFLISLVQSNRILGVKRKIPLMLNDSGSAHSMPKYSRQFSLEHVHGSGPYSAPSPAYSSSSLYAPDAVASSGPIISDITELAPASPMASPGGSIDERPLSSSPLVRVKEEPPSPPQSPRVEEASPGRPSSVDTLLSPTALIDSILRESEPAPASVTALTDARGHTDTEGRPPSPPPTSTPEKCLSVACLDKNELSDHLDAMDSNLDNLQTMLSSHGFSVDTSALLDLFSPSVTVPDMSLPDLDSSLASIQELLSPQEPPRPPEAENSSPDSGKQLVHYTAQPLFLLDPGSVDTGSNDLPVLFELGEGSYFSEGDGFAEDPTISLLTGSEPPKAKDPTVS
Chain of ELF4 (Q99607 whole entry): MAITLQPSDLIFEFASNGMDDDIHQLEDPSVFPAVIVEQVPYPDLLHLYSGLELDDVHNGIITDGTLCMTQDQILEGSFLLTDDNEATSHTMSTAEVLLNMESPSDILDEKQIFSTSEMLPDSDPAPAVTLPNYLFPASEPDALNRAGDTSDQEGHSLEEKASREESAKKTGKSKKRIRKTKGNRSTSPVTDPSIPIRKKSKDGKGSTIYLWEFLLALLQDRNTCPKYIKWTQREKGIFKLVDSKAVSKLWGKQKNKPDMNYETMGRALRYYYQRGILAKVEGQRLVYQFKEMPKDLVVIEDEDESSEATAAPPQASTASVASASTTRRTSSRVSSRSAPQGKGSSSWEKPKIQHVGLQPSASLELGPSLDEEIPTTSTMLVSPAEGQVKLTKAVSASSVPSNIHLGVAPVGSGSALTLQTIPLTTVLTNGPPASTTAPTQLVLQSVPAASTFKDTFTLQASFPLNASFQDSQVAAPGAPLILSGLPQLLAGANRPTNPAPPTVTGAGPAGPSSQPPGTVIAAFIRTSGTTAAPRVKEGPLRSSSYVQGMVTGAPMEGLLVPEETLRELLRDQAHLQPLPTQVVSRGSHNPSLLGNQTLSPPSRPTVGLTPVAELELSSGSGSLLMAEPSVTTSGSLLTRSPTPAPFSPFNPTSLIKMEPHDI

Regarding ATTGTC, the binding signal in experiment [1] was 1.17 fold enrichment (6-mer frequency, TF over GST control); in experiment [2], 1.07 fold enrichment (6-mer frequency, TF over GST control); in [3], 1.16 fold enrichment (6-mer frequency, TF over GST control); in experiment [4], 1.13 fold enrichment (6-mer frequency, TF over GST control); in experiment [5], 1.13 fold enrichment (6-mer frequency, TF over GST control); in experiment [6], 1.08 fold enrichment (6-mer frequency, TF over GST control). Moreover, the binding signal in experiment [7] was 1.05 fold enrichment (6-mer frequency, TF over GST control); in [8], 1.14 fold enrichment (6-mer frequency, TF over GST control); in [9] it was 1.35 fold enrichment (6-mer frequency, TF over GST control); in experiment [10], 1.11 fold enrichment (6-mer frequency, TF over GST control); in experiment [11] it was 1.14 fold enrichment (6-mer frequency, TF over GST control); in [12] it was 1.04 fold enrichment (6-mer frequency, TF over GST control). The binding signal in experiment [13] was 1.08 fold enrichment (6-mer frequency, TF over GST control); in experiment [14], 1.17 fold enrichment (6-mer frequency, TF over GST control); in experiment [15], 1.14 fold enrichment (6-mer frequency, TF over GST control); in experiment [16], 1.06 fold enrichment (6-mer frequency, TF over GST control); in experiment [17], 1.21 fold enrichment (6-mer frequency, TF over GST control).
